Results as given in the supplement of paper PMC10811239.

What was measured:
Assay in all cases: bioluminescence (viable cell) signal fold change after vs before treatment, normalised to DMSO (ratio); higher = more tumour cell growth / less inhibition
Settings in all cases: 10 µM; treatment time 6 days
[1] = system: LEGO organoid PT (PTEN-/-; TP53-/-)
Description: (§1)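 Luc2-labelled iPSC-derived glioblastoma-like organoids (LEGOs, genotypes PT = PTEN-/-;TP53-/-, PTCC = plus CDKN2A/B-/-, PTN = plus NF1-/-) were treated with 10 uM drug for 6 days (applied every other day) at 37 C. Bioluminescence imaging was done before treatment and 2 days after the last dose. BLI signals were normalised to the DMSO control on the same day and then to the pre-treatment signal (N=3).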

[2] = system: LEGO organoid PTCC (PTEN-/-; TP53-/-; CDKN2A-/-; CDKN2B-/-)
Description: as §1

[3] = system: LEGO organoid PTN (PTEN-/-; TP53-/-; NF1-/-)
Description: as §1

| Compound | bioluminescence [1] | bioluminescence [2] | bioluminescence [3] |
| --- | --- | --- | --- |
| Clc1ccc(COC(Cn2ccnc2)c2ccc(Cl)cc2Cl)c(Cl)c1.O=[N+]([O-])O (centres undefined) [Miconazole nitrate] | 0.225 | 0.22 | 1.21 |
| O=C([O-])CCCc1ccccc1.[Na+] [Sodium Phenylbutyrate] | 1.37 | 0.911 | 3.02 |
| CS(=O)(=O)CCNCc1ccc(-c2ccc3ncnc(Nc4ccc(OCc5cccc(F)c5)c(Cl)c4)c3c2)o1.Cc1ccc(S(=O)(=O)O)cc1.Cc1ccc(S(=O)(=O)O)cc1 [Lapatinib Ditosylate] | 1.34 | 1.03 | 0.778 |
| Cl.CN(C)CC\C=C1\c2ccccc2CCc2ccccc12 [Amitriptyline hydrochloride] | 1.32 | 0.794 | 1.12 |
| Cc1cn([C@H]2C=C[C@@H](CO)O2)c(=O)[nH]c1=O [Stavudine] | 3.29 | 0.83 | 0.812 |
| CN1[C@@H]2CCC[C@H]1C[C@@H](NC(=O)c1nn(C)c3ccccc13)C2.Cl [Granisetron hydrochloride] | 0.715 | 0.701 | 1.92 |
| NC(=O)OCC(COC(N)=O)c1ccccc1 [Felbamate] | 0.699 | 3.87 | 0.547 |
| Cc1ccccc1C(OCCN(C)C)c1ccccc1.Cl (centres undefined) [Orphenadrine hydrochloride] | 1.02 | 1.18 | 1.59 |
| Nc1ncnc2c1ncn2[C@@H]1O[C@H](CO)[C@@H](O)[C@H]1OP(=O)(O)O [Adenosine-2'-monophosphate] | 1.31 | 1.96 | 1.26 |
| CC1(C)O[C@@H]2[C@@H](CO[C@@]3(COS(N)(=O)=O)OC(C)(C)O[C@@H]23)O1 [Topiramate] | 1.02 | 1.62 | 5.65 |
| CCN1CCN(C(=O)N[C@@H](C(=O)N[C@@H]2C(=O)N3[C@@H]2SC(C)(C)[C@@H]3C(=O)[O-])c2ccccc2)C(=O)C1=O.[Na+] [Piperacillin sodium salt] | 1.08 | 1.11 | 0.935 |
| CN(C/C=C/C#CC(C)(C)C)Cc1cccc2ccccc12 [Terbinafine] | 0.601 | 1.04 | 2.32 |
| CC(C)Oc1ccc(-c2nc(-c3cccc4c3CC[C@@H]4NCCO)no2)cc1C#N [Ozanimod] | 0.725 | 0.828 | 0.741 |
| Nc1nc(=O)n([C@@H]2CS[C@H](CO)O2)cc1F [Emtricitabine] | 0.905 | 0.872 | 0.495 |
| CCCc1nc(C)c2c(=O)[nH]c(-c3cc(S(=O)(=O)N4CCN(CC)CC4)ccc3OCC)nn12 [Vardenafil] | 1.36 | 1.16 | 1.29 |
| CN(C)CC(c1ccc(O)cc1)C1(O)CCCCC1 (centres undefined) [Desvenlafaxine] | 1.01 | 1.07 | 0.36 |
| CN(C)C(=N)NC(=N)N [Metformin] | 0.733 | 1.89 | 2.37 |
| COc1cc2c(Nc3ccc(Br)cc3F)ncnc2cc1OCC1CCN(C)CC1 [Vandetanib] | 1.32 | 0.918 | 0.168 |
| COc1cc2ncnc(Nc3ccc(F)c(Cl)c3)c2cc1OCCCN1CCOCC1 [Gefitinib] | 1.78 | 1.22 | 2.43 |
| S=c1nc[nH]c2nc[nH]c12 [Mercaptopurine] | 4.23 | 1.6 | 0.946 |

| Compound | bioluminescence [1] | bioluminescence [2] | bioluminescence [3] |
| --- | --- | --- | --- |
| COCCCC/C(=N\OCCN)c1ccc(C(F)(F)F)cc1.O=C(O)/C=C\C(=O)O [Fluvoxamine maleate] | 1.22 | 0.792 | 1.47 |
| Cn1c(=O)c2[nH]cnc2n(C)c1=O [Theophylline] | 0.849 | 1.2 | 2.42 |
| CCOC(=O)C1=C(C)NC(C)=C(C(=O)OC)C1c1cccc(Cl)c1Cl (centres undefined) [Felodipine] | 1.06 | 1.16 | 1.04 |
| COc1cc(Nc2c(C#N)cnc3cc(OCCCN4CCN(C)CC4)c(OC)cc23)c(Cl)cc1Cl [Bosutinib] | 1.24 | 0.731 | 0.669 |
| Cl.Clc1cccc(Cl)c1NC1=NCCN1 [Clonidine hydrochloride] | 1.1 | 1.29 | 0.76 |
| NC(=O)c1cn(Cc2c(F)cccc2F)nn1 [Rufinamide] | 0.54 | 2.69 | 1 |
| Cc1cc2c(s1)Nc1ccccc1N=C2N1CCN(C)CC1 [Olanzapine] | 1.17 | 0.712 | 1.81 |
| CCc1cc(C(N)=S)ccn1 [Ethinamide] | 2.05 | 0.707 | 1.99 |
| CCN(CC)CC(=O)Nc1c(C)cccc1C [Xylocaine] | 1.02 | 1.13 | 1.22 |
| NC(CO)(CO)CO.O=C(c1ccccc1)c1ccc2n1CCC2C(=O)O (centres undefined) [Ketorolac tromethamine salt] | 1.75 | 1.57 | 2.19 |
| COc1cc(C(C)=O)ccc1OCCCN1CCC(c2noc3cc(F)ccc23)CC1 [Iloperidone] | 1.45 | 1.06 | 2.12 |
| Cc1cccc(N(C)C(=S)Oc2ccc3ccccc3c2)c1 [Tolnaftate] | 1.01 | 0.931 | 1.31 |
| CC(=O)O.Cc1c(-c2ccc(O)cc2)n(Cc2ccc(OCCN3CCCCCC3)cc2)c2ccc(O)cc12 [Bazedoxifene acetate] | 0.897 | 1.37 | 0.0363 |
| COc1cc2c(cc1OC)C(=O)C(CC1CCN(Cc3ccccc3)CC1)C2 (centres undefined) [Donepezil] | 0.84 | 0.645 | 1.1 |
| Cc1ccc(Nc2nccc(N(C)c3ccc4c(C)n(C)nc4c3)n2)cc1S(N)(=O)=O [Pazopanib] | 0.948 | 0.395 | 0.583 |
| COc1ccccc1Oc1c(NS(=O)(=O)c2ccc(C(C)(C)C)cc2)nc(-c2ncccn2)nc1OCCO [Bosentan] | 0.81 | 1.68 | 1.28 |
| CN(CCOc1ccc(CC2SC(=O)NC2=O)cc1)c1ccccn1 (centres undefined) [Rosiglitazone] | 0.664 | 1.87 | 1.22 |
| CCC(C)n1ncn(-c2ccc(N3CCN(c4ccc(OC[C@H]5CO[C@](Cn6cncn6)(c6ccc(Cl)cc6Cl)O5)cc4)CC3)cc2)c1=O (some centres undefined) [Itraconazole] | 1.69 | 0.596 | 1.31 |
| CN1CCN(C2=Nc3cc(Cl)ccc3Nc3ccccc32)CC1 [Clozapine] | 1.13 | 0.388 | 0.617 |
| CO[C@H]1/C=C/O[C@@]2(C)Oc3c(C)c(O)c4c(O)c(c(/C=N/N5CCN(C6CCCC6)CC5)c(O)c4c3C2=O)NC(=O)/C(C)=C\C=C\[C@H](C)[C@H](O)[C@@H](C)[C@@H](O)[C@@H](C)[C@H](OC(C)=O)[C@@H]1C [Rifapentine] | 3.28 | 0.434 | 1.39 |

| Compound | bioluminescence [1] | bioluminescence [2] | bioluminescence [3] |
| --- | --- | --- | --- |
| CCOC(=O)OC(C)OC(=O)[C@@H]1N2C(=O)[C@@H](NC(=O)[C@H](N)c3ccccc3)[C@H]2SC1(C)C.Cl (some centres undefined) [Bacampicillin hydrochloride] | 0.788 | 1.35 | 3.29 |
| CC[C@H](C)C(=O)O[C@H]1C[C@@H](C)C=C2C=C[C@H](C)[C@H](CC[C@@H]3C[C@@H](O)CC(=O)O3)[C@H]21 [Lovastatin] | 1.33 | 1.02 | 0.3 |
| C#Cc1cccc(Nc2ncnc3cc(OCCOC)c(OCCOC)cc23)c1 [Erlotinib] | 0.504 | 4.27 | 1.82 |
| Cc1ccc(C(=O)c2cc(O)c(O)c([N+](=O)[O-])c2)cc1 [Tolcapone] | 1.1 | 2.93 | 1.31 |
| Cl.O=C1CC2(CCCC2)CC(=O)N1CCCCN1CCN(c2ncccn2)CC1 [Buspirone hydrochloride] | 1.22 | 1.47 | 0.759 |
| CN[C@H]1CC[C@@H](c2ccc(Cl)c(Cl)c2)c2ccccc21.Cl [Sertraline hydrochloride] | 0.66 | 0.888 | 1.32 |
| CNCC[C@@H](Oc1ccccc1C)c1ccccc1.Cl [Atomoxetine hydrochloride] | 0.833 | 1.04 | 1.97 |
| C[C@H](C(=O)O)c1cccc(C(=O)c2ccccc2)c1 [(S)-(+)-Ketoprofen] | 0.793 | 1.1 | 0.728 |
| CC/C(=C(/CC)c1ccc(O)cc1)c1ccc(O)cc1 [Diethylstilbestrol] | 1.01 | 0.673 | 2.47 |
| CS(=O)(=O)OCCCCOS(C)(=O)=O [Busulfan] | 2.15 | 1.3 | 2.3 |
| COc1ccc(CNc2nc(N3CCC[C@H]3CO)ncc2C(=O)NCc2ncccn2)cc1Cl [Avanafil] | 0.905 | 0.873 | 1.11 |
| CCN(CC)CC(=O)Nc1c(C)cccc1C.Cl [Lidocaine hydrochloride] | 1.49 | 1.11 | 1.08 |
| CC1COc2c(N3CCN(C)CC3)c(F)cc3c(=O)c(C(=O)O)cn1c23 (centres undefined) [Ofloxacin] | 1.08 | 2.88 | 1.19 |
| CCCCC1C(=O)N(c2ccccc2)N(c2ccccc2)C1=O [Phenylbutazone] | 2.33 | 1.76 | 2.68 |
| NS(=O)(=O)Cc1noc2ccccc12 [Zonisamide] | 0.521 | 1.19 | 1.19 |
| CC(=O)Nc1nnc(S(N)(=O)=O)s1 [Acetazolamide] | 1.6 | 1.7 | 2.04 |
| CC(CN(C)C)CN1c2ccccc2CCc2ccccc21.O=C(O)/C=C\C(=O)O (centres undefined) [Trimipramine maleate] | 0.503 | 0.61 | 1.58 |
| CN[C@H](CC(C)C)C(=O)N[C@H]1C(=O)N[C@@H](CC(N)=O)C(=O)N[C@H]2C(=O)N[C@H]3C(=O)N[C@H](C(=O)N[C@H](C(=O)O)c4cc(O)cc(O)c4-c4cc3ccc4O)[C@H](O)c3ccc(c(Cl)c3)Oc3cc2cc(c3O[C@@H]2O[C@H](CO)[C@@H](O)[C@H](O)[C@H]2O[C@H]2C[C@](C)(N)[C@H](O)[C@H](C)O2)Oc2ccc(cc2Cl)[C@H]1O [Vancomycin] | 1.48 | 0.957 | 0.868 |
